Records with an inconclusive call do not appear. The source made the active and inactive calls. Calls come from the whole dose curve; as a rule, active = well fitted inhibition curve with a large enough effect; inconclusive = small, poorly fitted or top-dose-only effect; inactive = flat fitted curve, though single readings scatter.
These molecules were tested against Calcium and integrin-binding protein 1 (Homo sapiens) (UniProt Q99828) (assay: Primary qHTS for Identification of Calcium Integrin Binding Protein 1 (CIB1) Competitor (AID 1508620;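 note: GST tagged CIB1 binding a fluorescein labelled alphaIIb integrin peptide tracer; top concentration of the series differs between compounds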)). Conditions: CIB1-GST / FITC-alphaIIb peptide fluorescence polarization; series mostly up to 114 µM; activity change, negative = inhibition: at the top concentration.
Calcium and integrin-binding protein 1 (Homo sapiens), sequence (Q99828 whole entry, looked up): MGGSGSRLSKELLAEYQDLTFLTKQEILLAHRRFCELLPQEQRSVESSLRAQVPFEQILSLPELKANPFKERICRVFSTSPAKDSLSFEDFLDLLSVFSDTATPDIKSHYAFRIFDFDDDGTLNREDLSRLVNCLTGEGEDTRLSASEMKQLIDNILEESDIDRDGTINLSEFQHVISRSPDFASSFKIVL
Procedure, shortened: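 Fluorescence polarization competition: CIB1-GST (1 uM final) preincubated with compound 15 min at room temperature, then FITC-labeled alphaIIb peptide (100 nM final) added for another 15 min. Polarization read at Ex 480/Em 540.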
With O=C1CCCC2=C1C(c1[nH]ncc1Cl)NC(=NCc1cccnc1)N2 (centres undefined) the “activity change, negative = inhibition” value was 1.94% (inactive). In the case of Cc1cnccc1-c1nc(Nc2ccc(F)c(F)c2)c2ccccc2n1, the “activity change, negative = inhibition” value is reported as 8.68% (inactive). For NC(=O)C1CCN(c2ncc(Br)cn2)CC1, the “activity change, negative = inhibition” value was 4.11% (inactive). With COc1cccc(-c2ccc3ncnc(NCc4cccc(F)c4)c3c2)c1 the “activity change, negative = inhibition” value was 3.98% (inactive). In the case of O=C1CN(S(=O)(=O)c2ccc3c(c2)OCCO3)CCN1S(=O)(=O)c1c(F)cccc1F, the “activity change, negative = inhibition” value is reported as -0.843% (inactive). For Cc1ccc2nsnc2c1S(=O)(=O)Nc1cccc2cccnc12, the “activity change, negative = inhibition” value was -4.15% (inactive). Cc1cc(C)nc(NC(=S)N2CCN(c3ncnc4ccccc34)CC2)c1 was tested, and the “activity change, negative = inhibition” value was 2.7% (inactive). N#Cc1cc(NC(=O)Nc2nnc(-c3ccncc3)s2)ccc1Br was tested, and the “activity change, negative = inhibition” value was -2.24% (inactive). Cc1cc(C)nc(NC(=S)N2CC3CN(c4ccc(Cl)cc4C(F)(F)F)CC3C2)c1 (centres undefined) was tested, and the “activity change, negative = inhibition” value was 1.57% (inactive). In the case of O=C(COC(=O)CNC(=O)c1ccccc1)Nc1ccccc1Cl, the “activity change, negative = inhibition” value is reported as -1.75% (inactive). O=S(=O)(NCc1ccccc1F)c1ccc(O)c2ncccc12 was tested, and the “activity change, negative = inhibition” value was -5.9% (inactive). For CCOC(=O)c1cccc(-n2cnc(/C=C3\NC(=O)N(CC(=O)O)C3=O)c2)c1, the “activity change, negative = inhibition” value was 16.2% (inactive). In the case of COc1ccc(NS(=O)(=O)c2ccccc2C(=O)O)cc1, the “activity change, negative = inhibition” value is reported as -5.1% (inactive). With O=C(Cc1ccc(Cl)c(Cl)c1)Nc1ccc(S(=O)(=O)Nc2cccc(O)c2)cc1 the “activity change, negative = inhibition” value was -14.6% (inactive). In the case of COc1ccc(-c2no[n+]([O-])c2C#N)cc1, the “activity change, negative = inhibition” value is reported as 4.04% (inactive). CCOc1ccc(CNc2ccc(-c3nc4ccccc4[nH]3)cc2)cc1 was tested, and the “activity change, negative = inhibition” value was -2.36% (inactive). For Cc1ccccc1C(=O)N1CCc2cc(-c3cccc(NC(=O)Cc4ccc5c(c4)OCO5)c3)ccc21, the “activity change, negative = inhibition” value was 0.879% (inactive). In the case of N[C@@H](CCC(=O)O)C(=O)Nc1ccc(Cl)cc1C(=O)c1ccc[nH]1, the “activity change, negative = inhibition” value is reported as 5.16% (inactive). For COc1cccc(C)c1NC(=O)C(OC(=O)CNC(=O)c1ccccc1)c1ccccc1 (centres undefined), the “activity change, negative = inhibition” value was 3.84% (inactive). In the case of Cc1cccc2c1NC(=O)/C2=C/c1cc(Cl)c(O)c(Cl)c1, the “activity change, negative = inhibition” value is reported as -12.3% (inactive). For Cc1noc(C)c1-c1ccc2ncnc(NCc3cc(F)cc(F)c3)c2c1, the “activity change, negative = inhibition” value was -1.05% (inactive). For CCn1cnc2c(Nc3ccc(Cc4cccnc4)cc3)nc(C#N)nc21, the “activity change, negative = inhibition” value was 1.29% (inactive). With N#CN1CCC(NS(=O)(=O)c2ccc(F)cc2)CC1 the “activity change, negative = inhibition” value was 1.09% (inactive). With O=S(=O)(NCc1ccccc1)c1ccc(O)c2ncccc12 the “activity change, negative = inhibition” value was -12.7% (inactive). For Cc1cc(C)nc(NC(=S)N2CCN(c3ccc(Cl)c(Cl)c3Cl)CC2)c1, the “activity change, negative = inhibition” value was -8.99% (inactive). In the case of O=C1CCCC2=C1C(c1[nH]ncc1Cl)NC(=NCc1ccco1)N2 (centres undefined), the “activity change, negative = inhibition” value is reported as 1.93% (inactive). O=C(NC1CCCc2c1cnn2-c1ccc(F)cc1F)c1ccc(C2(C(F)(F)F)N=N2)cc1 (centres undefined) was tested, and the “activity change, negative = inhibition” value was -0.869% (inactive). In the case of Cc1cc(C)nc(NC(=S)N2CCN(c3ccc(Cl)cc3F)CC2)c1, the “activity change, negative = inhibition” value is reported as -4.34% (inactive). COC(=O)c1ccccc1-c1ccc(/C=c2\sc3nc4cc(Br)cnc4n3c2=O)o1 was tested, and the “activity change, negative = inhibition” value was 82.8% (inactive). In the case of CC(=O)Nc1cccc(S(=O)(=O)N2CCN(S(=O)(=O)c3ccc4c(c3)OCCO4)CC2)c1, the “activity change, negative = inhibition” value is reported as 3.22% (inactive). In the case of COC(=O)c1ccc(-c2c(NC(C)=O)sc3c2CCNC3)cc1, the “activity change, negative = inhibition” value is reported as -0.341% (inactive). COc1cc(O)c(C(CC(=O)N2CCC[C@@H](C)C2)c2ccc3c(c2)OCO3)c(OC)c1 (some centres undefined) was tested, and the “activity change, negative = inhibition” value was 1.86% [at 228 µM] (inactive). For Cc1cnc(-c2ccccc2C(C)C)nc1NCC1CCN(c2cccnc2)CC1, the “activity change, negative = inhibition” value was 31.2% (inactive). In the case of Cc1ccc2nc3sc(C(=O)N4CCC(C(N)=O)CC4)cc3cc2c1, the “activity change, negative = inhibition” value is reported as -0.511% (inactive). In the case of O=C(O)c1ccc(CSc2nnc(-c3cccc([S+](=O)([O-])NC4CCCC4)c3)n2-c2ccccc2)cc1, the “activity change, negative = inhibition” value is reported as -3.25% (inactive). With Cc1cc(N[S+](=O)([O-])c2ccc(NC(=O)Cc3ccc(Cl)nc3)cc2)no1 the “activity change, negative = inhibition” value was -12.3% (inactive). N#Cc1nc(-c2cccc3ccccc23)oc1NCC#CCOC(=O)c1cccs1 was tested, and the “activity change, negative = inhibition” value was -17.4% (inactive). For CCNC(=O)c1ccc(-c2ccc3ncnc(NCC(C)(C)C)c3c2)o1, the “activity change, negative = inhibition” value was -8.62% (inactive). Cc1ccc(N[S+](=O)([O-])c2cc3c(cc2CCc2ccccc2)NC(=O)CO3)cc1C was tested, and the “activity change, negative = inhibition” value was 4.54% (inactive).

Reference: PubChem BioAssay (NCATS)
% is set by controls: 0 for no effect and ±100 for the full control effect.
